Results reported in ChEMBL document CHEMBL3988442, “University of Dundee, Small-Polar-MMV Screening Library” (2021).
About 1,200 (3.2%) of roughly 38,000 compounds showed an effect of 50% or more. The median lay at about -58%. The sample holds strong results, similar compounds and a random draw of the others, so the mix is not that of the screen.

Tested on: Plasmodium falciparum
Assay: Calibr Malaria Delayed Death Assay SOP
Assay type: functional, organism-based
Design: scale not given: in the data most compounds retested in dose-response had high values
Conditions: concentration 4.99e-06 (unit not given; other assays of the set use mol/L)

Compound	Percent Effect [%]
CNC(=O)C1CCN(c2nc3nc[nH]c(=O)c3s2)CC1	-123.8
Cn1cc(CN2CCCC(CCc3ccc(F)c(F)c3)C2)cn1 (stereo not given)	69.99
Cc1nc(CCN)cc(N2CCOc3ccc(Cl)cc3C2)n1	34.3
NC(=O)C1CCN(c2ccc(C(=O)N3CCc4ccccc43)cn2)C1 (stereo not given)	-37.49
Cc1ccc2nc(CN3CCN(C4CCCC4)C(=O)C3)cc(O)c2c1	-147.5
CC(NC(=O)N1CCC1)c1ccc(S(N)(=O)=O)cc1 (stereo not given)	-105.8
CCn1cnnc1CNC(=O)N1CCN(CC(C)C)CC1	-55.6
CC(C)OCc1noc(C2CCOC2)n1 (stereo not given)	-54.08
CO[C@@H]1CCN(c2ncc(F)cn2)[C@@H]2CN(Cc3cccnc3)C[C@@H]21.O=C(O)C(F)(F)F.O=C(O)C(F)(F)F.O=C(O)C(F)(F)F	-59.6
CCc1cnc(C)nc1NCCN1CCOCC1	-14.69
CCNc1nc(C)c(C(=O)N(C)Cc2nc(CC)no2)s1	-30.42
CN(Cc1cccc(C#N)c1)Cn1nc(C(C)(C)C)ccc1=O	-75.82
O=c1ccc2c(n1CC1CC1)CCN(c1ncccn1)CC2	5.282
CCc1noc(C)c1C(=O)NCc1cc[nH]n1	-11.39
COc1cc2nc(NCc3cc(C)on3)nc(N)c2cc1OC	61
CC(C)(C)n1ncc2c1NC(=O)CC2c1c(F)cccc1F (stereo not given)	-175.8
O=C(Cc1cccc(F)c1)NC1CCCc2cn[nH]c21 (stereo not given)	-5.228
CCc1cnc(N)nc1NC(C)c1cnn(C)c1 (stereo not given)	-61.87
COc1cccc(CNCc2ccc(F)cc2Cl)c1O	78.71
Cc1cnccc1CN1CC[C@@](C)(O)[C@H](Oc2cccc(F)c2)C1	38.73
CSCc1cc(F)ccc1CNCc1cccnc1	1.167
Cc1nc2ccccc2nc1CN1CCCC1c1c(C)nn(C)c1C (stereo not given)	56.82
O=C(NCc1ccc2c(c1)OCO2)c1ccccc1C1CCNC1 (stereo not given)	-7.767
CC[C@H]1CN2CC[C@H]1C[C@@H]2CNCc1ccc2c(c1)OCO2	60.86

Compound	Percent Effect [%]
Cc1cnn(CC(C)NCc2nc(-c3cccs3)no2)c1 (stereo not given)	-78.64
CSc1ccc(OCCN2CCNC(=O)C2C)cc1 (stereo not given)	-33.67
CC1CCC(NS(=O)(=O)CC(=O)NCC2CCC2)CC1 (stereo not given)	-74.87
CC(=O)N1CCCN(S(=O)(=O)c2cc3ccccc3o2)CC1	-136.3
COc1cccc([C@@H]2CCN(Cc3c[nH]c(C)n3)C[C@H]2O)c1	-37.12
CC(O)(CNC(=O)c1cccnc1-n1cccn1)c1ccco1 (stereo not given)	-10.35
Cn1cc(C2=CCN(CCCC(=O)Nc3ccc(C#N)cc3)CC2)cn1	-71.5
O=C(c1cnn2c1OCCC2)N1CCN(C(=O)C2CCCO2)CC1 (stereo not given)	-54.26
O=C(O)C(F)(F)F.O=C(c1ccncc1F)N1CC[C@@H]2CN(c3ncccn3)CCO[C@@H]2C1	-33.14
COc1ccc(CN2CCC(C(N)=O)C2)c(Br)c1OC (stereo not given)	-101
CC[C@H]1CN2CC[C@H]1C[C@@H]2CNCc1ccc(N(C)C)cc1	62.75
C[C@H](NC(=O)OC(C)(C)C)c1nnc(S(=O)(=O)Cc2cccc(F)c2)o1	-198.9
Cc1cc(C)c(-n2cccn2)c(CN2CCOCC(CN(C)C)C2)c1 (stereo not given)	34.59
Cc1cc(C)cc(C(=O)NCCS(=O)(=O)N2CCSCC2)c1	-110.6
O=C(O)C(F)(F)F.O=C(O)C(F)(F)F.O=C(O)C(F)(F)F.OCCN1CCC2(CC1)CC(NCc1ccccn1)c1ccccc1O2 (stereo not given)	70.8
Cc1csc(NC(=O)[C@@H]2C[C@H]3[C@H](CCN3S(C)(=O)=O)O2)n1	-110.3
CCOC(=O)C1(Cc2ccccc2)CCCN(Cc2nccn2CC)C1 (stereo not given)	71.35
Nc1ncc(C(=O)N2CCN(c3nccs3)CC2)cc1Cl	-61.47
Cc1nc(C2CCCN2CCCn2c(=O)oc3ccccc32)no1 (stereo not given)	-48.08
O=C(c1ccco1)N1Cc2nccn2CC(Cn2ncccc2=O)C1 (stereo not given)	-89.1
CN(C)CCC(Nc1nc(N)nc2c1CCNCC2)c1ccccc1 (stereo not given)	-67.64
Cn1cc(NC(=O)CNC(=O)N2CCN(c3ccc(Cl)cc3)CC2)cn1	2.407
CC(C)(C)C1CC(=O)Nc2c1cnn2Cc1ccco1 (stereo not given)	-56.11
c1cc2occc2c(N2CCCC(c3nncn3C3CC3)C2)n1 (stereo not given)	-31.64

Compound	Percent Effect [%]
COc1ccc(C[C@@H]2CC[C@H](CN(C)C3CCN(C)CC3)O2)cc1	49.48
Cc1cc(NC(=O)N(C)CCN2CCN(c3ccccc3)CC2)on1	-52.94
CC(O)CN1CCN(C(=O)CCOC(C)C)CC1 (stereo not given)	-34.58
Cc1cc2ccccc2n1CCC(=O)NCCN(C)S(C)(=O)=O	-87.62
CN1CCN(c2ccc(NC(=O)c3ccccn3)c(C(F)(F)F)c2)CC1	-41.85
Cc1cc(C[C@@H]2CCC[C@H]2NCc2cccc(F)c2F)on1.O=C(O)CC(O)(CC(=O)O)C(=O)O	-66.07
COc1ccc(-c2nc(CN3CCc4cnc(C)nc4C3)no2)cc1	-21.98
CCC1CCCCN1Cc1ncc(C(C)(C)C)o1 (stereo not given)	70.27
NC(=O)CCNC(=O)NCC1(c2ccccc2Cl)CCC1	-18.8
Cc1cnn(CCNCc2c(C)nn(Cc3ccccc3)c2C)c1	31.58
CC(=O)N(C)c1nc(CN2CCCC2c2cnn(C)c2)cs1 (stereo not given)	-87.18
CCN1C[C@H]2C[C@H](C(=O)Nc3ccccc3)[C@@H](C1)O2.O=C(O)C(F)(F)F	-59.56
CC(Cn1cccn1)NC(=O)N(C)Cc1ccsc1 (stereo not given)	-57.89
COc1nccc(N2CC[C@@H](N3CCCCCC3)[C@H](O)C2)c1C#N	51.1
CC(NCCN1CCC(N(C)C)CC1)c1ccc(F)cc1N(C)C (stereo not given)	55.63
Cc1cccnc1CNC(=O)N(CCCO)C1CCc2ccccc21 (stereo not given)	-23.18
CC(C)(O)CN1CCN(C(=O)c2cccn2Cc2ccccc2)CC1	-70.89
CO[C@H]1CN(C(C)C)C[C@@H]1NC(=O)Nc1ccc2oc(C)cc2c1	-10.12
COCCN(C/C=C/c1ccccc1)Cc1ccccn1	20.8
COc1ccc(Cn2nnnc2SCC2CCCN(C)C2)cc1 (stereo not given)	58.9
CCCOc1ccccc1CN[C@@H]1CCC[C@H]1Cc1cc(C)no1.O=C(O)CC(O)(CC(=O)O)C(=O)O	84.13
CCN(Cc1cnn(CC)c1)Cc1c(Cl)cncc1Cl	-11.88
O=C(Nc1cn[nH]c1)NC1CCN(c2ccccc2OC(F)F)C1 (stereo not given)	-124.3
Cc1noc(C(C)C)c1C(=O)NCC(c1ccsc1)N(C)C (stereo not given)	17.17

Compound	Percent Effect [%]
CNc1cncc(C2CCCN2Cc2cccc(C)n2)n1 (stereo not given)	-46.34
CCN1CCN(C2CCN(Cc3nnc(C(C)C)o3)CC2)C1=O	-127.6
Cc1cc(CN2C[C@H]3CCC[C@@]3(COCc3csc(C)n3)C2)no1.O=C(O)C(F)(F)F	11.53
O=C(O)C(F)(F)F.c1cncc(-c2ccc3c(c2)C2(CC3)CCN(c3nncs3)CC2)c1	21.42
OC(COc1ccccc1)CN1CCN(c2nccs2)CC1 (stereo not given)	-10.76
NS(=O)(=O)NCc1cc(-c2ccc(C(F)(F)F)cc2)n[nH]1	-60.23
CN(C)[C@@H]1CCN(c2ncc(F)cn2)[C@H]1Cc1ccccc1.O=C(O)C(F)(F)F.O=C(O)C(F)(F)F	88.46
OCCN1CCC(F)(F)C2(CCN(c3cccnc3)C2)C1 (stereo not given)	-53.32
CCCN(C(=O)CN1CCn2c(nnc2C2CC2)C1)C1=CCCCC1	-109.1
COc1ccc2oc(C(C)NC(=O)NCc3noc(C)n3)c(C)c2c1 (stereo not given)	-10.38
CCc1ncnc2c1CCN(S(=O)(=O)CC)CC2	-41.95
O=C(NCCc1cccc(F)c1)c1nc2c(s1)CCCN2C(=O)C1CC1	-105
N#Cc1ccc(NCc2cccc(OCC3CCCO3)c2)nc1 (stereo not given)	-77.93
Cc1cccc(CN2CC[C@@H]3[C@@H](CO[C@H]3CNc3ncccn3)C2)n1.O=C(O)C(F)(F)F.O=C(O)C(F)(F)F.O=C(O)C(F)(F)F	-54.04
O=C(c1cc(Cl)ccc1OC1CCN(C2CCCC2)CC1)N1CC(O)C1	-105.7
CN(Cc1ccco1)[C@@H]1CN(Cc2nccs2)C[C@@H]2CCCO[C@@H]21.O=C(O)C(F)(F)F.O=C(O)C(F)(F)F	29.14
CC(C)NC(=O)N1CCN(C(=O)c2ccco2)CC2(CC(=O)N(C)C2)C1 (stereo not given)	-8.212
Cc1nc(C)n(CC2CCCN2CC(=O)Nc2cccnc2)n1 (stereo not given)	-55.47
O=C(CC1CCCC1)NCCNCc1cccc2c1OCCO2	71.86
O=C(c1cscn1)N1CCc2ncc(CN3CCOCC3)n2CC1	-41.39
CCN1C[C@H]2[C@@H](C1)N(S(=O)(=O)c1ccccc1F)CC[C@H]2OC.O=C(O)C(F)(F)F	45.85
CC(C)c1nc(C2CCCN2Cc2ccon2)no1 (stereo not given)	-96.31
COc1ccc(CN2CC[C@H](c3nnc(-c4ccco4)o3)C2)cc1	-19.38
